Screen size: about 39,000 compounds; about 3,300 (8.5%) were called active. Many of the other results were omitted from the sample, so actives are more common in it than they were.
test system: HepG2; experiment: cytotoxicity call (relative viability < 0.9); conditions: 10 µM

Row | SMILES | cytotoxicity call
1 | CCCNC(=O)c1cc2c(c(-c3cccc(-c4cccc(F)c4)c3)n1)[C@H](CCO)N([S@@](=O)C(C)(C)C)C2 | inactive
2 | C[C@H]1CN([C@@H](C)CO)C(=O)Cc2cc(NS(=O)(=O)c3ccc(F)cc3)ccc2O[C@H]1CN(C)Cc1ccc(Oc2ccccc2)cc1 | active
3 | COc1ccc([Si](C)(C)[C@@H]2[C@@H](CC(=O)N(CCO)Cc3ccccc3)O[C@]3(C(=O)N(Cc4cccc(N5CCCCC5=O)c4)c4ccccc43)[C@H]2C)cc1 | inactive
4 | CC(=O)N1[C@@H]2c3ccc(-c4ccccc4)c(=O)n3C[C@H]1[C@H](CO)[C@H]2C(=O)NCCCN1CCOCC1 | inactive
5 | Cc1ccc(S(=O)(=O)Nc2ccc3c(c2)CC(=O)N([C@H](C)CO)C[C@@H](C)[C@@H](CN(C)Cc2ccc(C(F)(F)F)cc2)O3)cc1 | active
6 | C[C@@H]1CN([C@H](C)CO)C(=O)Cc2cc(NC(=O)Nc3cccc4ccccc34)ccc2O[C@@H]1CN(C)Cc1ccc(C(=O)O)cc1 | inactive
7 | C[C@@H]1CN([C@@H](C)CO)C(=O)c2cc(NS(=O)(=O)c3cn(C)cn3)ccc2O[C@@H](C)CCCCO[C@H]1CN(C)S(=O)(=O)c1cccs1 | inactive
8 | C[C@H](CO)N1C[C@H](C)[C@@H](CN(C)Cc2ccc(C(F)(F)F)cc2)Oc2ccc(NC(=O)Nc3ccc4c(c3)OCO4)cc2CC1=O | inactive
9 | O=S(=O)(NCCCCN(C/C=C/c1ccc(F)cc1)C/C=C/c1ccc(F)cc1)c1cccc2cnccc12 | active
10 | COc1ccc2c3c([nH]c2c1)[C@H](CO)N(C[C@]13CN(Cc2ccccc2)C1)S(=O)(=O)c1cn(cn1)C | inactive
11 | C[C@@H]1CCCCO[C@H](CN(C)Cc2ccc(C(F)(F)F)cc2)[C@H](C)CN([C@H](C)CO)C(=O)c2cc(NC(=O)Nc3ccc(C(F)(F)F)cc3)ccc2O1 | active
12 | Cc1cccc(C(=O)O)c1O | inactive
13 | CO/N=C(\C(=O)N[C@@H]1C(=O)N2C(C(=O)O)=C(CSC(=O)c3ccco3)CS[C@H]12)c1csc(N)n1 | inactive
14 | C[C@@H]1CN([C@H](C)CO)C(=O)c2cc(NS(=O)(=O)c3ccc(F)cc3)ccc2O[C@H]1CN(C)C(=O)Nc1ccc(C(F)(F)F)cc1 | inactive
15 | c1ccc(Nc2nc3c(ccc4ccccc43)s2)cc1 | active
16 | COc1cccc(S(=O)(=O)N(C)C[C@H]2Oc3ncc(C#CCC(C)C)cc3C(=O)N([C@H](C)CO)C[C@H]2C)c1 | inactive
17 | C[C@@H]1CN([C@@H](C)CO)C(=O)c2cc(NC(=O)CCN3CCOCC3)ccc2O[C@@H]1CN(C)S(=O)(=O)c1ccc(Cl)cc1 | inactive
18 | C[C@H]1CN([C@@H](C)CO)C(=O)Cc2cc(NC(=O)Cc3cn(C)c4ccccc34)ccc2O[C@@H]1CN(C)C(=O)Nc1ccc(C(F)(F)F)cc1 | inactive
19 | OCc1ccccc1O | inactive
20 | Cc1ccc(Cn2c3ccccc3c3ccccc32)cc1 | inactive
21 | C[C@@H]1CN([C@@H](C)CO)C(=O)Cc2cc(NC(=O)Nc3ccc(C(F)(F)F)cc3)ccc2O[C@H]1CN(C)Cc1ccc2c(c1)OCO2 | active
22 | NC(Cc1cc(I)c(Oc2cc(I)c(O)c(I)c2)c(I)c1)C(=O)[O-].[Na+] (configuration not stated) | inactive
23 | CCC(C)C1OC2(CCC1C)CC1CC(CC=C(C)C(OC3CC(OC)C(OC4CC(OC)C(O)C(C)O4)C(C)O3)C(C)C=CC=C3COC4C(O)C(C)=CC(C(=O)O1)C34O)O2 (configuration not stated) | active
24 | C[C@@H]1CN([C@@H](C)CO)C(=O)Cc2cc(NC(=O)Nc3ccc(C(F)(F)F)cc3)ccc2O[C@@H]1CN(C)Cc1ccc(C(F)(F)F)cc1 | active
25 | C[C@@H]1CN([C@H](C)CO)C(=O)c2cc(NC(=O)Cn3cnnn3)ccc2O[C@@H]1CN(C)Cc1ccc(C(=O)O)cc1 | inactive
26 | C[C@@H]1CCCCO[C@@H](CN(C)C(=O)c2ccccc2)[C@H](C)CN([C@@H](C)CO)C(=O)c2cc(NS(=O)(=O)c3ccccc3)ccc2O1 | inactive

Row | SMILES | cytotoxicity call
27 | Cc1noc(C)c1S(=O)(=O)Nc1ccc2c(c1)C(=O)N([C@H](C)CO)C[C@H](C)[C@H](CN(C)C)OCCCC[C@H](C)O2 | inactive
28 | CO[C@H]1CN(C)C(=O)c2ccc(NS(C)(=O)=O)cc2OC[C@@H](C)N(C(=O)C2CCOCC2)C[C@@H]1C | inactive
29 | C[C@@H]1CCCCO[C@H](CN(C)C(=O)Nc2cccc3ccccc23)[C@H](C)CN([C@@H](C)CO)C(=O)c2cc(NC(=O)Cc3ccccc3)ccc2O1 | inactive
30 | CCSC1=C(C#N)C(=O)N[C@@H](CO)S1 | inactive
31 | CCCC[C@@H](C)/C=C(C)/C=C(\C)C(=O)NC1=C[C@@](O)(/C=C/C=C/C=C/C(=O)NC2C(=O)CCC2=O)[C@@H]2O[C@@H]2C1=O | active
32 | C[C@@H]1CCCCO[C@@H](CN(C)C(=O)NC2CCCCC2)[C@@H](C)CN([C@@H](C)CO)C(=O)c2cc(NS(=O)(=O)c3cccs3)ccc2O1 | inactive
33 | CCCNC(=O)N(C)C[C@@H]1Oc2cc(-c3ccc(C)cc3)ccc2S(=O)(=O)N([C@H](C)CO)C[C@@H]1C | inactive
34 | COc1ccccc1S(=O)(=O)N(C)C[C@H]1OCc2cnnn2CCCC(=O)N([C@@H](C)CO)C[C@@H]1C | inactive
35 | C[N+](C)(C)CCCCNC(=O)[C@H]1C[C@H]2C(=O)N[C@@H](Cc3ccccc3)C(=O)N2[C@H]1c1cccc(OCCO)c1 | inactive
36 | Cc1ccc(S(=O)(=O)Nc2ccc3c(c2)C(=O)N([C@H](C)CO)C[C@@H](C)[C@@H](CN(C)Cc2ccc4c(c2)OCO4)OCCCC[C@@H](C)O3)cc1 | active
37 | C[C@@H]1CN([C@H](C)CO)C(=O)c2cc(NC(=O)NC3CCCCC3)ccc2O[C@@H](C)CCCCO[C@H]1CN(C)Cc1ccc2c(c1)OCO2 | inactive
38 | CC(C)Cc1nc2ccccc2[nH]1 | inactive
39 | C[C@@H]1CN([C@@H](C)CO)S(=O)(=O)c2ccc(C3=CCCCC3)cc2O[C@@H]1CN(C)Cc1cncnc1 | inactive
40 | COc1ccc([Si](C)(C)[C@H]2[C@H](CCO)O[C@@]3(C(=O)N(Cc4cccc(N(C=O)c5ccccc5)c4)c4ccccc43)[C@@H]2C)cc1 | active
41 | COc1cccc(C(=O)Nc2ccc3c(c2)C(=O)N(C)[C@H]2CC[C@H](CC(=O)NCC4CC4)O[C@@H]2CO3)c1 | inactive
42 | C[C@H]1CCCCO[C@@H](CN(C)C(=O)Nc2ccccc2)[C@@H](C)CN([C@@H](C)CO)C(=O)c2cc(NS(=O)(=O)c3cccs3)ccc2O1 | inactive
43 | CCCCOc1cc(C(=O)OCCN(CC)CC)ccc1N.Cl | inactive
44 | C[C@@H]1CCCCO[C@@H](CN(C)S(=O)(=O)c2ccccc2)[C@H](C)CN([C@@H](C)CO)C(=O)c2cc(NS(=O)(=O)c3ccc(Cl)cc3)ccc2O1 | inactive
45 | Nc1ccc(C(=O)O)cc1 | inactive
46 | C[C@@H]1CN([C@H](C)CO)C(=O)c2cc(NC(=O)Nc3cccc4ccccc34)ccc2O[C@H]1CN(C)Cc1ccccc1 | inactive
47 | Cn1c(O)cc(=O)n(C)c1=O | inactive
48 | C[C@@H]1CN([C@@H](C)CO)C(=O)c2cc(NC(=O)Nc3ccc(C(F)(F)F)cc3)ccc2O[C@@H]1CN(C)C(=O)NC1CCCCC1 | active
49 | CCCNC(=O)N1C[C@]2(CCN(CC2)S(=O)(=O)c2ccc(cc2)OC)c2c(n(c3cc(ccc23)OC)C)[C@H]1CO | inactive
50 | CN1C(=O)c2cc(NC(=O)C3CCOCC3)ccc2OC[C@H]2O[C@H](CC(=O)NCCc3ccncc3)CC[C@@H]21 | inactive
51 | COc1ccc(NC(=O)N(C)C[C@@H]2Oc3ccc(NC(=O)CCCCCC(=O)Nc4ccccc4N)cc3C(=O)N([C@H](C)CO)C[C@H]2C)cc1 | inactive
52 | CC(C)NC(=O)N(C)C[C@H]1Oc2ccc(NC(=O)CCN3CCOCC3)cc2CC(=O)N([C@@H](C)CO)C[C@H]1C | inactive

Source: the antibiotic and cytotoxicity screens of Wong et al. (2023)
